According to PubChem BioAssay AID1159580 (chemical genetic matrix, 2015):
Screen size: about 5,500 compounds; about 2,000 (36%) were called active. Not shown: some 18% with an inconclusive outcome. No stated cut-off is given here; in the data, active means normalized growth mostly below about 0.91 (no sharp cut-off); inconclusive means no clear call, values can overlap the other calls; inactive means mostly above about 0.92. The list shows a part of the results.

Assay: chemical genetic growth profiling, strain panel (AID 1159580);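 further: tested at 20 µM; growth read once vehicle control cultures reached saturation at 30 °C; 1 = growth at the plate median or of vehicle wells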
Conditions: S. cerevisiae deletion strains, growth OD

Measured: normalized growth

COc1ccc2c(c1)c(CC(=O)O)c(C)n2Cc1ccc(F)cc1
inactive: locus YAL040C, strain CLN3, stronger effect = lower value 0.985 | locus YCL061C, strain MRC1 (second series), stronger effect = lower value 1.01 | locus YDR363W, strain ESC2, stronger effect = lower value 1 | locus YER002W, strain NOP16, stronger effect = lower value 0.999 | locus YGR078C, strain PAC10, stronger effect = lower value 1.01 | locus YMR307W, strain GAS1, stronger effect = lower value 0.99 | locus YNL128W, strain TEP1, stronger effect = lower value 0.993 | locus YNL175C, strain NOP13, stronger effect = lower value 1 | locus YNL197C, strain WHI3, stronger effect = lower value 0.991 | locus YNL224C, strain SQS1, stronger effect = lower value 0.985 | locus YNL322C, strain KRE1, stronger effect = lower value 1.01 | locus YOR083W, strain WHI5 (second series), stronger effect = lower value 1.02 | locus YPL055C, strain LGE1, stronger effect = lower value 1.01 | locus YPL241C, strain CIN2, stronger effect = lower value 1.01
